An excerpt weighted towards active compounds, which were near 11% of everything screened.
G9a inh: qHTS Assay for Inhibitors of Histone Lysine Methyltransferase G9a. Histone-lysine N-methyltransferase EHMT2 (Homo sapiens), Q96KQ7. Potency, µM (series often up to 102 µM), usual class: inhibitors. G9a H3K9 monomethylation, AlphaScreen, 2 h. 350,000 compounds, 8.8% hits; note: nearly all actives have a fitted effect of over 75% in size
Target sequence (Q96KQ7 913-1193 limits assumed): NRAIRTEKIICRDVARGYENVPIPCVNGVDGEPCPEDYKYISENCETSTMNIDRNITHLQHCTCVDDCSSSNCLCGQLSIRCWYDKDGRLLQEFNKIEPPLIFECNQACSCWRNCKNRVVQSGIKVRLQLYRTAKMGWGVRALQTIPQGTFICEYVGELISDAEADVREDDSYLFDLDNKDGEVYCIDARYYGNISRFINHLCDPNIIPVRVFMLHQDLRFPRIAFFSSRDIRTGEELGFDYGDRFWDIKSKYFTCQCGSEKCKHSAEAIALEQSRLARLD
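Enzyme 20 nM + cpd, 15 min RT; add b-H3K9 pep 500 nM / SAM 20 uM; 2 h RT; anti-H3K9me1 Ab 0.5 ug/mL + SA donor / anti-rabbit acceptor beads 20 ug/mL each, 10 min; AlphaScreen read.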
Tau fibril ThT: qHTS for Inhibitors of Tau Fibril Formation, Thioflavin T Binding; Potency, µM (titrated, usually from 57.4 µM), hits mostly inhibitors; 270,000 compounds, 2.1% hits; AID 1460, 2008; recombinant tau K18 P301L, heparin-induced fibrillization, ThT fluorescence; note: nearly all actives have a fitted effect of over 55% in size
Target sequence (P10636 561-689 P618L limits assumed): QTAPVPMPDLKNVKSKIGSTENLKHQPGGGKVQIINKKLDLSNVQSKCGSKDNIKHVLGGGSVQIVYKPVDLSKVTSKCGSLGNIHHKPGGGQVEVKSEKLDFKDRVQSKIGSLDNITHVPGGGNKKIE
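K18 P301L tau (15 uM + 0.24 uM Alexa 594-tagged), heparin 20 uM, NaOAc pH 7, 6 h 37 C; ThT 30 uM, 1 h RT, ex 450/em 510 nm.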
Tau fluor cs: Counterscreen qHTS for Inhibitors of Tau Fibril Formation, Fluorescence Polarization; Potency, µM (doses to about 57.7 µM); AID 1463, 2008; 280,000 compounds, 0.93% hits; tau K18 P301L (four-repeat tau fragment) Alexa594 fluorescence, heparin fibrillization; note: nearly all actives have a fitted effect of over 55% in size
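Human K18 P301L tau (15 uM unlabeled plus 0.24 uM Alexa 594-labeled, final) in 100 mM sodium acetate pH 7 was mixed with compound and 20 uM heparin and incubated 6 hr at 37 C.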
Sfp inh: qHTS Assay for Inhibitors of Bacillus subtilis Sfp phosphopantetheinyl transferase (PPTase); 4'-phosphopantetheinyl transferase ffp (Bacillus subtilis), Q9F4F7; Biochemical Sfp PPTase activity, qHTS; Potency, µM, actives largely listed as inhibitors; 310,000 compounds, 3.5% hits; AID 1490, 2009;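 note: the enzyme is Sfp with the accession as filed and its product quenches rhodamine fluorescence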
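After 15 min at room temperature with compound, 15 nM Sfp received 5 uM rhodamine-CoA plus 12.5 uM BHQ-2-ybbR (50 mM Hepes pH 7.6, 10 mM MgCl2). Rate came from the fluorescence difference over 30 min, ex 525/em 598 nm.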
FBPA coupling cs: qHTS Assay for Inhibitors of Fructose-1,6-bisphosphate Aldolase from Giardia Lamblia: Coupling assay counterscreen; coupling enzyme system counterscreen, AmpLite Red fluorescence; activity change, negative = inhibition, % at 58.2 µM, hits read low; 290,000 compounds, 0.67% hits; AID 2472, 2010; in the data active = activity change below about -30%
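Compounds tested against the coupling enzymes alone at 57.5 uM final; readout was AmpLite Red fluorescence (525/598 nm) after 20 min at RT.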
Tau FP inhib: qHTS for Inhibitors of Tau Fibril Formation, Fluorescence Polarization; Potency, µM (series often up to 57.7 µM), usual class: inhibitors; 280,000 compounds, 0.39% hits; Microtubule-associated protein tau (Homo sapiens), P10636; K18 P301L tau heparin fibrillization, Alexa594 FP, 6 h; note: nearly all actives have a fitted effect of over 55% in size
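K18 P301L tau (15 uM unlabeled/0.24 uM Alexa 594-labeled, final) + compound + heparin 20 uM final; 100 mM NaOAc pH 7; 6 hr 37 C; ThT 30 uM final added, 1 hr RT; FP ex 555/em 632 nm.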
A number is an active result; . = inactive; ? = inconclusive; / = not tested or not shown; [ ] = dose if it differs, or a comment. Unless noted, calls come from the whole dose curve; as a rule, active = well fitted curve in the direction sought with a large enough effect; inconclusive = small, poorly fitted or top-dose-only effect, or another doubt; inactive = no such curve, though single readings can be large; an effect the other way counts as inactive or inconclusive.

SMILES	G9a inh	Tau fibril ThT	Tau fluor cs	Sfp inh	FBPA coupling cs	Tau FP inhib
COc1ccc(CNC(=O)c2cc3c(=O)n(C)c4ccccc4c3n2C)c(OC)c1	.	.	.	/	/	.
COCCNC(=S)N=Nc1c(O)[nH]c2c(C)cc(C)cc12	.	?	.	.	.	.
N#Cc1c(-c2ccccc2)nc(SCC(=O)NC2CCCCC2)[nH]c1=O	.	.	.	.	.	.
CCOC(=O)C/C(C)=N\Nc1nc(-c2ccccc2)cs1	?	14.1µM	?	?	.	?
Cc1ccccc1Nc1c(-c2c[nH]c3ccccc23)nc2ccccn12	.	.	?	/	/	.
O=C(c1ccccc1)c1ccccc1	.[12.7 µM]	.	.	.	.	.
CC(C)CCCC(C)NC(=O)c1cc(S(=O)(=O)N2CCCCC2)ccc1N1CCOCC1 (centres undefined)	.[12.7 µM]	/	/	/	/	/
CCOc1ccc(NC(=O)c2sc3nc(N4CCOCC4)c4c(c3c2N)CC(C)(C)OC4)cc1	79µM	/	/	.	/	/
S=c1[nH]nc(CCc2ccccc2)n1-c1ccc(Cl)cc1	?	.	.	?	.	.
CN(C(=O)CSc1nnc(-c2ccccc2)o1)c1c(N)n(Cc2ccccc2)c(=O)[nH]c1=O	.	.	.	.	.	.
CCn1c(SCC(N)=O)nc2sc3c(c2c1=O)CCCC3	45µM	.	.	.	.	.
O=C(O)c1cccc(NS(=O)(=O)c2ccc3c(c2)C(=O)c2ccccc2C3=O)c1	/	?	.	.	.	.
CC(=O)C1(O)C(C)CC2C3CCC4CC(O)CCC4(C)C3=CCC21C (centres undefined)	.	.	.	.	.	.
NC(=S)N/N=C/c1c[nH]c2ccc(OCc3ccccc3)cc12	39.8µM	/	/	31.6µM	.	/
O=C(/C=C/c1ccc(Br)cc1)c1ccc(NC2=NCCCS2)cc1	?	.	.	40µM	.	.
CC(=O)c1ccc(OCC(=O)NCc2ccc(F)cc2)cc1	.	.	.	.	.	.
CC(C(=O)Nc1ccc(O)cc1C(=O)O)N1C(=O)/C(=C\c2cccs2)SC1=S (centres undefined)	7.9µM	/	/	22µM	/	/
COC(=O)c1cc(NS(=O)(=O)c2ccc(N3CCCCCC3)c([N+](=O)[O-])c2)cc(C(=O)OC)c1	44.7µM	?	?	.	.	.
COc1cc(C(=O)c2nccc3cc(OC)c(OC)cc23)c([N+](=O)[O-])cc1OC	45µM	.	.	.	.	.
COc1ccc(NC2=Nc3cccc4cccc2c34)cc1OC	?	13µM	?	.	.	.
COc1ccc(CN2CCNC(=O)C2CC(=O)NCc2cc(C)n(C)n2)c(F)c1 (centres undefined)	25µM	/	/	.	.	/
O=C(CNS(=O)(=O)c1ccccc1)OCC(=O)c1ccc([N+](=O)[O-])cc1	7.1µM	25µM	.	79µM	.	?
COc1ccc(NC(=O)C(Cl)=C(Cl)Cl)cn1	.	.	.	.	.	.
O=C(COC(=O)c1ccccc1Br)Nc1cc(S(=O)(=O)N2CCOCC2)ccc1N1CCCC1	14µM	.	.	.	.	.
COc1ccc(-c2nc(C)c(C(C)=O)n2O)cc1OC	?	?	.	.	.	.
SMILES	G9a inh	Tau fibril ThT	Tau fluor cs	Sfp inh	FBPA coupling cs	Tau FP inhib
CSc1ccccc1NC(=O)CNCCCN1CCOCC1	3.5µM	.	.	?	.	.
CC1=C(C(N)=O)C(c2cccc(F)c2)n2nc(SCc3ccccc3)nc2N1 (centres undefined)	.	.	.	/	/	.
CC(C)c1ccc(CNc2nc(-c3ccco3)nn2C(=O)c2ccc([N+](=O)[O-])cc2)cc1	10µM	?	16µM[quencher]	/	/	.
COc1cccc(C(=O)NCCS(=O)(=O)NCCc2ccccc2)c1	44.7µM	/	/	/	/	/
O=C1C2CCCN2C(c2ccccc2)N1c1nccs1 (centres undefined)	?	.	.	50µM	.	.
CCN1CCN(CC(O)COc2cccc(OC)c2)CC1 (centres undefined)	56.2µM	.	.	.	.	.
CC(=O)CCc1ccc(OCC(O)CNC2CCCc3ccccc32)cc1 (centres undefined)	?	.	.	.	.	.
